Source: publication PMC12136788
Over roughly 24,000 sequences, “enrichment r” has its median near 0.99; the highest 2% begin near 3.7. Many of the other results were omitted from the sample, so the highest values are more common in it than they were.

T1: UNK ZnF1-3 (human, UniProt Q9C0B0 31-174)
T1 sequence: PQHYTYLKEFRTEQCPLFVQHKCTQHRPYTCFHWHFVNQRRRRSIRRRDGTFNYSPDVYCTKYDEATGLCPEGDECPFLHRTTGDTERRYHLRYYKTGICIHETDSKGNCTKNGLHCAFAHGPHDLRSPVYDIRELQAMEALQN

B1: chr8:133807003:133807004:+_ENSG00000129292_ENST00000220847|hu_mus|FALSE|FALSE (ssRNA)
RNA: GGGAGUUCUACAGUCCGACGAUCUUUGUUAAUUGCUUCAAUCUUGGCAGGGUAAUAGCGACAGUCUGUCCAACGAGCCAGUACUUCUUCUCCAGCUUUAAAAUCAAAGAGCUCUUCCUCAUCCUUUAGCCCUUCUUUCCUUAGCAACAGAGGAUUGAGCAUCA
B2: chr9:37357388:37357389:+_ENSG00000147905_ENST00000336755|hu_hu|FALSE|FALSE (ssRNA)
RNA: GGGAGUUCUACAGUCCGACGAUCUUGGACACAGAGAAUUGAGAUCUCCAUGGAUAUUCAGUAACUCUAGGAAUGGCUGAAAUUAAAAAAACAAAACCAAAAACUCACUUUAUUUAAUCAUAGAUAAUAAACACAGUGCCAGAACAACAGAGGAUUGAGCAUCA
B3: chr2:49628351:49628352:+_ENSMUSG00000026764_ENSMUST00000028102|mus_hu|FALSE|FALSE (ssRNA)
RNA: GGGAGUUCUACAGUCCGACGAUCACCGCAAAUAAUGGUAGAGCAGGUAUAUUGGGCUGGCACUGAUAACAAAAUUAAAGAAUGAAAAAAAUUUAAACAAAUGCAAAAUUGCCAUCUUCACAAAAUAAAUACUUCAAUAGAAUUCAACAGAGGAUUGAGCAUCA
B4: chr2:5814250:5814251:-_ENSMUSG00000025816_ENSMUST00000102981|mus_hu|mus_mus_mus_hu_True|68_108 (ssRNA)
RNA: GGGAGUUCUACAGUCCGACGAUCUUCCUUUCAGGCUUCUGAAUUUCUGGUAGAACUGCACAGAAUGGUUUAAUAACUUCUAAAAAUUUGAUGCCCAUGGCUGCUGCUGGGGAGGCCCAGGGGGAAACCGCGGCCUCGGCGCUGCAACAGAGGAUUGAGCAUCA
B5: chr2:49628383:49628384:+_ENSMUSG00000026764_ENSMUST00000028102|mus_hu|FALSE|FALSE (ssRNA)
RNA: GGGAGUUCUACAGUCCGACGAUCAUAAGCUUUGCAAAACCUGCCCCACAAGGACCCUUUUAUCAGACCGCAAAUAAUGGUAGAGCAGGUAUAUUGGGCUGGCACUGAUAACAAAAUUAAAGAAUGAAAAAAAUUUAAACAAAUCAACAGAGGAUUGAGCAUCA
B6: 49527313_49535755_592_CDS_ENSMUSG00000026764_ENSMUST00000028102|mouse|control|control (ssRNA)
RNA: GGGAGUUCUACAGUCCGACGAUCCAUGGUAUGAGUUUUUCCUGAUGAAGUCUGCCCAUAUGCAAAAAUUGUUCCAUUAUAACCCUCAAGGACAUCUUUGACAAUCUGCUUUGCACAGGCAUUGUAGACCUGCUCCUGGGUUGUCAACAGAGGAUUGAGCAUCA
B7: chrX:35959125:35959126:+_ENSMUSG00000000355_ENSMUST00000000365|mus_mus|FALSE|FALSE (ssRNA)
RNA: GGGAGUUCUACAGUCCGACGAUCAUUUGCUCCACUGAGUACAAAUUUGAUGGCUCCUUUAUCAACCUGCUGAUGUGGCAAGAUAAAAGGAUAUUUAUGAAGUAAUCUUAAAGUUGGAUAAAAAGGCCCUUCUCUUUGUCUAAACAACAGAGGAUUGAGCAUCA

target: T1, UNK ZnF1-3; experiment: nsRBNS (natural sequence RNA bind-n-seq); RBNS binding buffer (assumed for nsRBNS): 25 mM Tris pH 7.5, 150 mM KCl, 3 mM MgCl2, 0.01% Triton X-100, 500 ug/ml BSA, 20 U/ml SUPERase-In, 4 C; UNK is unkempt and MSI1 is Musashi-1; names of the RNAs are library labels; protein concentration not given here; high values mean tight binding

Row | Binder | binding signal
1 | B1 | 0.906 enrichment R
2 | B2 | 1.15 enrichment R
3 | B3 | 4.72 enrichment R
4 | B4 | 1.48 enrichment R
5 | B5 | 10 enrichment R
6 | B6 | 0.621 enrichment R
7 | B7 | 0.981 enrichment R
